Assay results taken from PubChem BioAssay.
Calls of active or inactive are those of the source. Unless noted, the rule behind the calls is not given here.

How the values were obtained:
[1] = A549 cell viability effects, profiling panel, calcein-AM fluorescence, 48 h, basal (AID 1162); conditions: higher = more signal; note: test concentration not given here
[2] = adipocyte viability effects, profiling panel, cell-based, 3T3-L1 adipocytes, calcein-AM fluorescence, 48 h, basal (AID 1163); conditions: 3T3-L1 adipocytes viability, higher = more signal; note: test concentration not given here
[3] = HepG2 cell viability effects, profiling panel, calcein-AM fluorescence, 48 h, basal (AID 1164); conditions: higher = more signal; note: test concentration not given here
[4] = MM1S cell viability effects, profiling panel, calcein-AM fluorescence, 48 h, basal (AID 1165); conditions: higher = more signal;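 note: viability of MM1S multiple myeloma cells under basal unstimulated conditions; test concentration not given here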
[5] = basal RPMI8226 viability, no added stimulus, profiling panel, cell-based, calcein-AM fluorescence, 48 h, PK04 Diversity Set (AID 1166); conditions: RPMI8226 myeloma viability, higher = more signal;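 note: cells grown under basal conditions without added stimulus; test concentration not given here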
[6] = basal HepG2 mitochondrial membrane potential changes, profiling panel, cell-based, JC-1 fluorescence, 24 h, 100 nL compound (AID 1167); conditions: higher = more signal; note: test concentration not given here
[7] = basal 3T3-L1 adipocyte mitochondrial potential changes, profiling panel, cell-based, JC-1 fluorescence, 3T3-L1 adipocytes, 24 h, 100 nL compound (AID 1168); conditions: JC-1 mitochondrial fluorescence, higher = more signal, called active from +8 up or from −8 down; note: test concentration not given here
[8] = basal RPMI8226 mitochondrial membrane potential changes, profiling panel, cell-based, JC-1 fluorescence, 24 h, 100 nL compound (AID 1169); conditions: RPMI8226 myeloma, JC-1 mitochondrial potential fluorescence, higher = more signal; note: test concentration not given here
[9] = basal MM1S mitochondrial membrane potential changes, profiling panel, cell-based, JC-1 fluorescence, 24 h, 100 nL compound (AID 1170); conditions: higher = more signal; note: test concentration not given here
[10] = A549 lung cancer cell viability effects, profiling panel, resazurin fluorescence, 24 h, PK04 Diversity Set (AID 1171); conditions: higher = more signal, called active from +8 up or from −8 down; note: test concentration not given here
[11] = HepG2 liver cancer cell viability effects, profiling panel, resazurin fluorescence, 24 h, PK04 Diversity Set (AID 1172); conditions: higher = more signal; note: test concentration not given here
[12] = basal S. cerevisiae growth modulation, no modifier, primary screen, OD600, strain BY4716, 24 h, basal condition (AID 1173); conditions: OD600, 24 h, higher = more signal, called active from +8 up or from −8 down
[13] = MM1S myeloma cell viability, profiling panel, resazurin fluorescence, basal, 24 h, PK04 Diversity Set (AID 1174); conditions: higher = more signal, called active from +8 up or from −8 down;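 note: MM1S multiple myeloma cell line; test concentration not given here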
[14] = molecular target: Dihydroorotate dehydrogenase (quinone), mitochondrial (Plasmodium falciparum (isolate 3D7)) (UniProt Q08210); assay: PfDHODH enzyme inhibitors, primary screen, biochemical, C-terminal His tag, absorbance 600 nm (AID 1175); conditions: DCIP absorbance 600 nm, higher = more signal, called active from +8 up or from −8 down;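 note: recombinant parasite enzyme with a five histidine tag at its C terminus; test concentration not given here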
Dihydroorotate dehydrogenase (quinone), mitochondrial (Plasmodium falciparum (isolate 3D7)), sequence (Q08210 whole entry, looked up): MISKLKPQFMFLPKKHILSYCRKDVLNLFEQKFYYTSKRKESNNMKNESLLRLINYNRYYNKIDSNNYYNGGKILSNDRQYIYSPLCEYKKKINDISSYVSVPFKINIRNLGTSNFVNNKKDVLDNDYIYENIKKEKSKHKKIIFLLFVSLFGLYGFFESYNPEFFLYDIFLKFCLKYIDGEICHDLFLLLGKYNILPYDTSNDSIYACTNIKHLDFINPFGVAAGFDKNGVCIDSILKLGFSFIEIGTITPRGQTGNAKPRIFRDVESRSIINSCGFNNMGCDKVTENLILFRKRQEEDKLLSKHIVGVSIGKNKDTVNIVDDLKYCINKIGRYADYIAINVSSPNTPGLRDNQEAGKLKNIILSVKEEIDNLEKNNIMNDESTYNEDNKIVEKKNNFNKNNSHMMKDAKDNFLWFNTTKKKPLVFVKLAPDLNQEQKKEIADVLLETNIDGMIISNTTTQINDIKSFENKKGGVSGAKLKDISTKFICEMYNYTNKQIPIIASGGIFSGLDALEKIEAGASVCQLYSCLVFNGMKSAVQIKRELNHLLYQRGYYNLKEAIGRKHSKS

[15] = P. aeruginosa biofilm formation inhibitors, primary screen, strain PAO1, LB-PBS medium, absorbance 600 nm (AID 1176); note: test concentration not given here; conditions: P. aeruginosa PAO1 growth/biofilm, A600, 12 h; higher = more signal
[16] = S. cerevisiae RM11-1a growth modifiers, primary screen, strain RM11-1a, OD600, basal, 24 h (AID 1177); conditions: OD600, 24 h, higher = more signal, called active from +8 up or from −8 down;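 note: cultures grown under basal conditions with no added stressor; test concentration not given here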
[17] = E. coli acrAB mutant growth effects, primary screen, E. coli filamentation inducers, strain DRC39, OD650, 24 h (AID 1178); conditions: higher = more signal, called active from +8 up or from −8 down;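 note: growth measured as culture turbidity by optical density at 650 nm; test concentration not given here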
[18] = E. coli acrAB mutant growth effects, primary screen, E. coli filamentation inducers, strain DRC39, OD650, 48 h (AID 1179);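 note: screen aims at cell division blockers that make cells filament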; conditions: E. coli DRC39 delta-acrAB growth, higher = more signal, called active from +8 up or from −8 down
[19] = RPMI8226 myeloma cell viability, profiling panel, resazurin fluorescence, basal, 24 h, PK04 Diversity Set (AID 1180); conditions: higher = more signal;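 note: RPMI8826 multiple myeloma cell line at 5000 cells per well; test concentration not given here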
[20] = molecular target: E3 ubiquitin-protein ligase XIAP (Homo sapiens) (UniProt P98170); assay: XIAP binders, primary screen, biophysical, small-molecule microarray, fluorescence 635 nm (AID 1181); conditions: small-molecule microarray binding, higher = more signal;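 note: score merges 667 nm emission and signal to noise over triplicate slides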
E3 ubiquitin-protein ligase XIAP (Homo sapiens), sequence (P98170 whole entry, looked up): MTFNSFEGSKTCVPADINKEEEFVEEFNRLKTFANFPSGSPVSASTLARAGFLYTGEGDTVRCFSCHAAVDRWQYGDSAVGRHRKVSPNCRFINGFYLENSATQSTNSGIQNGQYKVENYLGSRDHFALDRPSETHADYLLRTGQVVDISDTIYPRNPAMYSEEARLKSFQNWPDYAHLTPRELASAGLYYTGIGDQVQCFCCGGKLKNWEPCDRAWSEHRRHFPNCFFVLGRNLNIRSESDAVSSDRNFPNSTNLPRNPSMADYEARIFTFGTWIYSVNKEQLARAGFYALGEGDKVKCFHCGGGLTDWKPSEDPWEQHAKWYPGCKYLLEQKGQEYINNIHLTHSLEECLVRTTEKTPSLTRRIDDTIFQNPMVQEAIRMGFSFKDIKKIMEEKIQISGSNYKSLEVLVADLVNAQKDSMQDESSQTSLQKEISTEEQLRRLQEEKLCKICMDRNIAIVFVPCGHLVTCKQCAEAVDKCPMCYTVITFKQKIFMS

CC(C)=CCCC(C)=CCON=C1C[C@@H](O)[C@@H](O)[C@@H]2[C@@H]3C(=O)N(Cc4ccccc4)C(=O)[C@@H]3CC[C@H]12
z-score [1]: -0.424 | z-score [2]: 0.753 | z-score [3]: -0.908 | z-score [4]: -0.13 | z-score [5]: -1.41 | z-score [6]: 1.66 | z-score [7]: -0.468 (inactive) | z-score [8]: 0.394 | z-score [9]: -0.0142 | z-score [10]: 0.539 (inactive) | z-score [11]: 1.17 | z-score [12]: -2.99 (inactive) | z-score [13]: 1.14 (inactive) | composite z-score [14]: -0.88 (inactive) | z-score [15]: 0.507 (inactive) | z-score [16]: -1.28 (inactive) | z-score [17]: -0.366 (inactive) | z-score [18]: 0.167 (inactive) | z-score [19]: 0.369 | composite z-score [20]: -0.177

COC(=O)NCC=Cc1nc(CCCO)co1
z-score [1]: 0.206 | z-score [2]: -0.683 | z-score [3]: 0.392 | z-score [4]: 0.225 | z-score [5]: 0.0204 | z-score [6]: -0.64 | z-score [7]: 0.331 (inactive) | z-score [8]: -0.0369 | z-score [9]: -0.606 | z-score [10]: -0.238 (inactive) | z-score [11]: -0.0091 | z-score [12]: 0.41 (inactive) | z-score [13]: -0.295 (inactive) | composite z-score [14]: -0.706 (inactive) | z-score [15]: -0.245 (inactive) | z-score [16]: 0.414 (inactive) | z-score [17]: 0.107 (inactive) | z-score [18]: 0.438 (inactive) | z-score [19]: -0.626 | composite z-score [20]: -0.117

Cc1ccc(S(=O)(=O)N[C@H]2COC(=O)CC=C[C@H](C)[C@@H](NS(=O)(=O)c3ccc(C)cc3)COC(=O)CC=C[C@@H]2C)cc1
z-score [1]: -0.315 | z-score [2]: 0.352 | z-score [3]: -0.521 | z-score [4]: 0.248 | z-score [5]: -0.11 | z-score [6]: 0.477 | z-score [7]: -0.0603 (inactive) | z-score [8]: 0.822 | z-score [9]: 0.507 | z-score [10]: 0.694 (inactive) | z-score [11]: -0.0933 | z-score [12]: 1.32 (inactive) | z-score [13]: 0.418 (inactive) | composite z-score [14]: -0.069 (inactive) | z-score [15]: -0.585 (inactive) | z-score [16]: 1.34 (inactive) | z-score [17]: 0.455 (inactive) | z-score [18]: 0.614 (inactive) | z-score [19]: 0.0846 | composite z-score [20]: -0.146

CO[C@H]1COC(=O)[C@@H](C)COC(=O)[C@H](C)NC(=O)CC=C[C@H]1C
z-score [1]: -0.235 | z-score [2]: 0.18 | z-score [3]: 0.314 | z-score [4]: 0.0766 | z-score [5]: 0.235 | z-score [6]: 0.631 | z-score [7]: 0.118 (inactive) | z-score [8]: -0.693 | z-score [9]: 0.86 | z-score [10]: 0.488 (inactive) | z-score [11]: 0.926 | z-score [12]: -0.916 (inactive) | z-score [13]: 0.433 (inactive) | composite z-score [14]: 0.289 (inactive) | z-score [15]: -1.13 (inactive) | z-score [16]: -0.212 (inactive) | z-score [17]: 0.618 (inactive) | z-score [18]: -0.539 (inactive) | z-score [19]: 0.351 | composite z-score [20]: -0.327

COC(=O)[C@H]1O[C@@H](c2c(OC)c(OC)c(C)c(OC)c2OC)[C@H](C)[C@@H](O)[C@H]1C
z-score [1]: 1.2 | z-score [2]: -0.302 | z-score [3]: 0.825 | z-score [4]: 1 | z-score [5]: 1.36 | z-score [6]: 0.438 | z-score [7]: 0.61 (inactive) | z-score [8]: -0.398 | z-score [9]: -0.848 | z-score [10]: -1.27 (inactive) | z-score [11]: -0.617 | z-score [12]: -0.615 (inactive) | z-score [13]: -1.76 (inactive) | composite z-score [14]: -0.0757 (inactive) | z-score [15]: 0.417 (inactive) | z-score [16]: 0.275 (inactive) | z-score [17]: 0.968 (inactive) | z-score [18]: 0.926 (inactive) | z-score [19]: -0.456 | composite z-score [20]: -0.13

CCc1cc2c(nc1CC)CCN(CCC(C)=NO[C@H](C)c1cn([C@H](CO)Cc3ccccc3)nn1)C2
z-score [1]: 0.449 | z-score [2]: 1.22 | z-score [3]: 0.405 | z-score [4]: 0.341 | z-score [5]: -0.905 | z-score [6]: 0.551 | z-score [7]: -1.37 (inactive) | z-score [8]: -0.664 | z-score [9]: 0.105 | z-score [10]: -0.285 (inactive) | z-score [11]: -0.605 | z-score [12]: -0.0397 (inactive) | z-score [13]: -0.376 (inactive) | composite z-score [14]: 1.07 (inactive) | z-score [15]: -0.503 (inactive) | z-score [16]: -0.0857 (inactive) | z-score [17]: -1.4 (inactive) | z-score [18]: -1.17 (inactive) | z-score [19]: -0.162 | composite z-score [20]: 0.204

O=C1C[C@@H](O)[C@@H](O)[C@@H]2[C@@H]3C(=O)N(C[C@@H]4CCCO4)C(=O)[C@@H]3CC[C@@H]12
z-score [1]: 0.708 | z-score [2]: -0.378 | z-score [3]: 1.12 | z-score [4]: 0.107 | z-score [5]: -1.06 | z-score [6]: 1.29 | z-score [7]: -0.248 (inactive) | z-score [8]: -0.407 | z-score [9]: 0.345 | z-score [10]: -0.582 (inactive) | z-score [11]: -0.429 | z-score [12]: 0.0532 (inactive) | z-score [13]: -0.272 (inactive) | composite z-score [14]: 0.204 (inactive) | z-score [15]: 0.565 (inactive) | z-score [16]: -0.129 (inactive) | z-score [17]: 0.469 (inactive) | z-score [18]: 0.582 (inactive) | z-score [19]: -0.12 | composite z-score [20]: -0.0989

O=C1CCCC=C1C(CCc1ccccc1)OC(=O)c1ccc(Br)cc1 (stereo not given)
z-score [1]: -0.281 | z-score [2]: 0.893 | z-score [3]: -0.318 | z-score [4]: -3.42 | z-score [5]: -2.69 | z-score [6]: -0.158 | z-score [7]: -1.15 (inactive) | z-score [8]: -0.619 | z-score [9]: -0.127 | z-score [10]: -0.251 (inactive) | z-score [11]: -0.0575 | z-score [12]: -0.744 (inactive) | z-score [13]: -0.688 (inactive) | composite z-score [14]: -1.19 (inactive) | z-score [15]: 1.18 (inactive) | z-score [16]: -0.0079 (inactive) | z-score [17]: -0.147 (inactive) | z-score [18]: -0.247 (inactive) | z-score [19]: 0.504 | composite z-score [20]: 0.289

C=CC[C@@H]1C=C[C@H](ON=C(C)CCC(=O)OC[C@H]2O[C@H](c3ccccc3)C=C[C@@H]2Oc2ccc(OC)cc2)[C@@H](CO)O1
z-score [1]: 1.21 | z-score [2]: -0.741 | z-score [3]: -0.403 | z-score [4]: -1.91 | z-score [5]: -0.428 | z-score [6]: -0.859 | z-score [7]: 0.0616 (inactive) | z-score [8]: 0.0738 | z-score [9]: -1.02 | z-score [10]: 0.524 (inactive) | z-score [11]: 0.0276 | z-score [12]: 0.31 (inactive) | z-score [13]: -0.517 (inactive) | composite z-score [14]: -0.582 (inactive) | z-score [15]: 0.347 (inactive) | z-score [16]: -0.0293 (inactive) | z-score [17]: 0.741 (inactive) | z-score [18]: 1.15 (inactive) | z-score [19]: -0.212 | composite z-score [20]: -0.0272
